In the library only some 3.1% were active in any assay of this set; here they are far more common.
ATG4B inh – ATG4B protease inhibitors, primary screen, biochemical, fluorescence, uHTS. inhibition, % at 8.33 µM. AID 504462, 2011. Cysteine protease ATG4B (Homo sapiens), Q9Y4P1. hit rate 0.51% among 340,000. ATG4B cleavage of LC3-PLA2, NBD-HPC fluorescence, 1 h; in the data active = inhibition above about 40%
Target sequence (Q9Y4P1 whole entry, looked up): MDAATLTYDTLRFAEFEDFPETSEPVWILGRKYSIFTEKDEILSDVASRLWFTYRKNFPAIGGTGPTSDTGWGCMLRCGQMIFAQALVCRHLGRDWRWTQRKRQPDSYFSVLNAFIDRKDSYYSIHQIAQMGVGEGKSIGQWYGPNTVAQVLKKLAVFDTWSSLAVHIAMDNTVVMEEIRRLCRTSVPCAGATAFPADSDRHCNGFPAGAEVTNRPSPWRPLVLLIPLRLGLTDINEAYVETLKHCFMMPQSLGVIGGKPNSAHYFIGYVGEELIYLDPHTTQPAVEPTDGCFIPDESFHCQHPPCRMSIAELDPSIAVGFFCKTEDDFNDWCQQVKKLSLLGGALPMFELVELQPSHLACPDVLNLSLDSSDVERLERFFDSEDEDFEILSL
NadD inh – inhibitors of S. aureus NadD, primary screen, biochemical, colorimetric, uHTS. purified NadD enzyme, colorimetric absorbance read-out. inhibition, % at 20 µM. hit rate 0.78% among 360,000. AID 602399, 2012; in the data active = inhibition above about 26%
Calb FLC – C. albicans growth inhibition with fluconazole, primary screen, CaCi-2 strain, Alamar Blue fluorescence; C. albicans CaCi-2 (fluconazole-resistant clinical isolate) + fluconazole, 48 h; growth inhibition, % (test concentration not listed); hit rate 0.57% among 300,000;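 active = growth inhibition above about 58% in most replicates, limit read from the data, passing the limit was not always enough; inconclusive = exactly half the replicates above a set limit; inactive = most replicates below a set limit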;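 note: all wells also contain fluconazole at 8 µg/ml as a sub-toxic cotreatment; 0% = median of DMSO wells and 100% = median of geldanamycin control wells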
Mot1-301 SUMO – yeast Mot1-301 growth rescue at high temperature, primary screen, SUMOylation pathway inhibitor project, S. cerevisiae, ATP luminescence, 38.5C. S. cerevisiae Mot1-301 growth rescue; percent above DMSO median, 100 means doubled. growth rescue, % at 18.8 µM. hit rate 1% among 320,000;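 active = every valid replicate shows activation above 250% relative to neutral control wells; inactive = the rest, any valid replicate at or below 250%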;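 note: OY570 slx delta 5 strain wells were the positive control but not used for scaling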
FAS TE block – FAS thioesterase domain inhibitors, primary screen, biochemical, fluorescence intensity, uHTS | Fatty acid synthase (Homo sapiens), P49327 | recombinant FAS-TE, OMFH fluorogenic substrate, fluorescence endpoint | inhibition, % at 15 µM | hit rate 0.67% among 360,000 | AID 602261, 2012;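 active = compounds whose normalised, plate-corrected inhibition of enzyme fluorescence in the single-dose primary screen is 50% or more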;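 note: 0% = DMSO with enzyme and 100% = substrate without enzyme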
* hit, by the source's call; ? = inconclusive; · = no result given; + = active, no number; ! = repeats disagree.

SMILES | ATG4B inh | NadD inh | Calb FLC | Mot1-301 SUMO | FAS TE block
Cc1nn2c(N)c(-c3ccccc3)cnc2c1-c1ccccc1 | -4 | -4 | 11 | -5 | 0
CCOC(=O)C1(CCOc2ccccc2)CCN(Cc2cnc(SC)nc2)CC1 | 3 | 0 | -9 | 19 | 5
Cc1cccc(C2=NN(c3ccc(Br)cc3)[C@@H](C(=O)N3CCOC3=O)[C@@H]2c2ccccc2)c1 | -4 | 19 | · | · | 72*
Cc1cc(O)c(CN(C)C)c2c1C(=O)/C(=C/c1ccco1)O2 | -6 | -3 | -6 | 12 | -12
COc1ccc(C(C)(NC(C)=O)c2nc(-c3cccc4cccnc34)cs2)cc1 (configuration not stated) | · | -6 | · | · | 2
CCc1nc2c(OCc3cccc(OC)c3)cccn2c1N(C)C(=O)c1ccccc1F | · | 2 | · | · | 0
O=C(NCc1cccnc1)c1ccc(-c2cccc(Cl)c2Cl)o1 | -17 | 1 | 61* | 8 | 15
c1ccc(-c2nnc(SCc3ccncc3)o2)cc1 | · | 1 | · | · | -5
O=C(NC(=S)Nn1cnc2c(cnn2-c2ccccc2)c1=O)c1ccc(Cl)cc1 | 0 | 7 | 101* | -10 | -2
CCCC(C)NC(=O)COC(=O)c1cccc(NS(C)(=O)=O)c1 (configuration not stated) | 9 | -8 | ? | 5 | -1
Cc1cc(C(=O)COC(=O)c2ccc(Cl)c(S(N)(=O)=O)c2)c(C)n1CC1CCCO1 (configuration not stated) | -3 | -4 | 0 | 331* | -5
Cc1ccc(C(=O)NCc2ccco2)cc1S(=O)(=O)Nc1cccc(Cl)c1 | 3 | 3 | 113* | -2 | 5
CN1OC[C@@H]2CN[C@H](c3cccc(-c4ccc(C#N)cc4)c3)C[C@@H]21 | 1 | 0 | · | · | -7
Clc1ccc(OCc2cn3cccnc3n2)c2ncccc12 | -8 | 7 | 8 | · | -6
O=C(Nc1c(F)c(F)c(F)c(F)c1F)c1ccc(Br)o1 | · | -5 | · | · | -6
COc1ccccc1N=Nc1ccc(O)c2ncccc12 | 0 | 31* | 97* | -13 | 9
O=C(CN(c1ccc([N+](=O)[O-])cc1)S(=O)(=O)c1ccccc1)N1CCCCC1 | 12 | -7 | -2 | -12 | 20
Cc1ccc(S(=O)(=O)NCC(=O)NCC(=O)N(C)Cc2ccc3ccccc3c2)cc1C | -21 | -3 | -8 | 13 | 5
Cc1n[nH]c(=S)n(NC(=O)CC(=O)Nn2c(=S)[nH]nc(C)c2=O)c1=O | 0 | -1 | 93* | -7 | -2
O=C(CCN1C(=O)S/C(=C\c2ccccc2)C1=O)Nc1ccc(O)cc1C(=O)O | 9 | -6 | 19 | -10 | -3
CCn1c(NC(=O)c2cccs2)nc2ccccc21 | -1 | -2 | 78* | -5 | -9
CC(C)c1nc2sc3c(SCC(=O)NCc4ccco4)ncnc3c2c2c1CCC2 | 14 | 46* | -2 | 3 | 8
C[C@@H]1CN([C@H](C)CO)S(=O)(=O)c2ccc(Br)cc2O[C@H]1CN(C)C(=O)Cc1ccccn1 | · | 0 | · | · | -5
Cc1ccc(NC(=O)Cn2c(O)c(N=NC(=O)c3cc4ccccc4cc3O)c3ccccc32)cc1 | 4 | 46* | · | 0 | -5
O=C(Cn1c2ccc(F)cc2c2nc3n(c(=O)c21)CCS3)N1CCCC1 | 4 | 3 | 89* | 1 | -4
SMILES | ATG4B inh | NadD inh | Calb FLC | Mot1-301 SUMO | FAS TE block
CCc1cc(=S)n2c([nH]c3ccccc32)c1C#N | 4 | 13 | 97* | · | 29
Cc1sc2ncnc(Sc3nnnn3-c3ccccc3)c2c1C | 5 | -8 | 9 | -14 | 22
CCOC1=C2[C@@H](CN(S(=O)(=O)c3ccc(C)cc3)[C@H]2c2cccs2)[C@H]2C(=O)N(c3ccccc3)C(=O)[C@H]2C1 | · | 0 | · | · | 12
CC(C)C[C@H]1CN(CCCC[C@H]2CNC(=O)C(=O)N2CCc2ccccc2)C(=O)C(=O)N1CC1CCCCC1 | · | -1 | · | · | -11
CC1(C)CC(N2CCN(Cc3ccccc3)CC2)=CC(=[N+]2CCCCC2)C1 | 7 | 12 | 83* | 123 | -4
COC(=O)C1=C(C(=O)OC)[C@@H]2N(Cc3ccccc3)c3ccccc3[C@@]23C[C@@H](C(=O)OC)N(C(=O)c2ccc(Br)cc2)C3=N1 | -5 | 8 | 4 | -10 | 84*
CCCc1c(C(=O)NNc2cccc(Cl)c2)cnn1-c1ccccc1 | -1 | -1 | -14 | 478* | 14
Cc1ccc(NC(=O)CSc2nnc(CSc3nc(C)cc(C)n3)n2Cc2ccco2)c(C)c1 | -8 | 3 | -3 | -11 | 3
O=C(CCCn1c(=S)[nH]c2cc3c(cc2c1=O)OCO3)N1CCN(c2ncccn2)CC1 | 14 | 5 | -4 | -36 | 6
O=c1c2ccccc2nc(/C=C/c2ccccc2)n1CCCO | 1 | -4 | 9 | -6 | 0
CCSc1nnc(-c2ccc(S(=O)(=O)N3CCOCC3)cc2)n1CC1CCCO1 (configuration not stated) | -2 | -2 | 1 | 137 | -9
Cc1ccc(-c2nc(CN3CCN(C(=O)C4CCCO4)CC3)cs2)cc1 (configuration not stated) | 2 | 2 | 0 | -1 | -4
COc1ccc(OC)c2[nH]c(C(=O)N/N=C/c3ccccc3O)cc12 | 5 | 8 | 90* | -15 | 16
COc1cc(/C=C(\C#N)c2nc3ccccc3[nH]2)ccc1OC(=O)c1ccco1 | 4 | 18 | -2 | -5 | -2
C[C@H](CO)N1C[C@H](C)[C@@H](CN(C)C(=O)Nc2ccc(C(F)(F)F)cc2)Oc2c(NC(=O)Nc3ccccc3)cccc2C1=O | -18 | -8 | · | 7 | 64*
O=C1C=C(NCc2ccccc2)c2ccccc2C1=O | 40 | 2 | 99* | · | 3
C[C@@]12C(=O)N(c3cccc(F)c3)C(=O)N1[C@H](c1ccc(Cl)cc1)[C@@H]1C(=O)N(C3CCCCC3)C(=O)[C@@H]12 | -16 | -8 | 5 | 18 | 39
Cc1ccc(NS(=O)(=O)c2ccc(CCC(=O)NCCO)cc2)cc1 | -2 | -3 | 112* | -9 | -9
CC(C)(C)n1ncc2c(=O)n(Cc3cccc(Cn4cnc5c(cnn5C(C)(C)C)c4=O)c3F)cnc21 | -2 | 0 | · | 23 | 55*
CC(=O)NCCC(=O)NCC1(N(C)Cc2ccccc2)Cc2ccccc2C1 | 11 | 2 | 6 | -6 | -3
O=C1C=CC(=O)c2c(O)c(N3CCN(CCOCCO)CC3)c(Br)c(O)c21 | 18 | 62* | · | · | 5
Cc1cccc(C(=O)NNC2=C(C(=O)C(F)(F)F)CCC2)c1O | 20 | -1 | 105* | 6 | 18
O=C1SCCc2c1n(Cc1ccccc1)c1ccccc21 | 1 | 0 | -2 | -4 | 23
C=CC[C@@H]1C=C(C)C[C@H](C)C[C@H](OC)[C@H]2O[C@@](O)(C(=O)C(=O)N3CCCC[C@H]3C(=O)O[C@H](/C(C)=C/[C@@H]3CC[C@@H](O)[C@H](OC)C3)[C@H](C)[C@@H](O)CC1=O)[C@H](C)C[C@@H]2OC | · | · | 117* | 57 | ·
O=C(NCc1ccccc1)C1CC(=O)N(C2CCCCC2)C1 (configuration not stated) | -3 | 2 | 0 | 318* | 0
